# Laboratory results as given in PubChem BioAssay (NCATS).
# Results filed as inconclusive are left out. A call without a number means that no potency is given here. Calls of active or inactive are those of the source. Unless noted, calls follow the shape of the dose curve; as a rule, active = well fitted curve in either direction with a large enough effect (not every such curve was filed as active); inconclusive = small, poorly fitted or top-dose-only effect, or another doubt; inactive = flat fitted curve, though single readings scatter.
# Experiments:
# [1] = target: Mitogen-activated protein kinase 10 (Mus musculus) (UniProt Q61831); experiment: JNK3 AlphaScreen Assay (AID 530);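 also: kinase came from lysate of stimulated human HepG2 cells; signal reports phosphorylation of biotinylated GST-cJun 1-79 at Ser73 with 10 µM ATP; series mostly up to about 57 µM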
# How it was run: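 Room-temperature AlphaScreen kinase assay; pre-activated HepG2 lysate as JNK3 source, biotin-GST-cJun(1-79) substrate, 10 uM ATP, compound 15 min preincubation.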
# [2] = target: 3',5'-cyclic-AMP phosphodiesterase 4B (Homo sapiens) (UniProt Q07343); experiment: qHTS Assay for Inhibitors of PDE-IV (AID 607; active = well fitted activation curve with a large enough effect in the main read-out, with a control signal flat, not every such curve was filed as active)
# Sequence of 3',5'-cyclic-AMP phosphodiesterase 4B (Homo sapiens) (Q07343 whole entry, looked up): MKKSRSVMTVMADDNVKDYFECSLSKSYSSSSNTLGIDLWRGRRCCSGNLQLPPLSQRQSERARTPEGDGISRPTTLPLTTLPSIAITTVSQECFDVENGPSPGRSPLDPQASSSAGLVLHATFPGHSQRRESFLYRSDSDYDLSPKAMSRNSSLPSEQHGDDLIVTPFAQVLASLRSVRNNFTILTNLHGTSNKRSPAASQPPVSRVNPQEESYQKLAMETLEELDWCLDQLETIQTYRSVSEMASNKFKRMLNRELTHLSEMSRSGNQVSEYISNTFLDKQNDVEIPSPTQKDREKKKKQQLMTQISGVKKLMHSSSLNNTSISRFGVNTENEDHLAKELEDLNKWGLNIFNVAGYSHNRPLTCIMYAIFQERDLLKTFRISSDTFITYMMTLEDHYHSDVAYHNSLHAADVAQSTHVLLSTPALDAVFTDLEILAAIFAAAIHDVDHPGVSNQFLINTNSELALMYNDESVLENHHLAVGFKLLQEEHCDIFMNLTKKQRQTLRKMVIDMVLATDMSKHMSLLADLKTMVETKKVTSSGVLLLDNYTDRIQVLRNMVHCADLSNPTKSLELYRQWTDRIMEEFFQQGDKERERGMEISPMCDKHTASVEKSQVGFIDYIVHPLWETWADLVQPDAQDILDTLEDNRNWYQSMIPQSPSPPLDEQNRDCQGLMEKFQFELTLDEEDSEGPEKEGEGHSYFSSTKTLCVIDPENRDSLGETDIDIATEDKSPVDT
# How it was run: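 Cell-based read-out of cAMP via a modified cyclic nucleotide-gated channel and membrane potential dye (535/590 nm) in HEK293 cells expressing PDE4 endogenously. Compounds tested up to 22.9 uM final; 100 uM RO 20-1724 reference.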
# [3] = target: Cytochrome P450 3A4 (Homo sapiens) (UniProt P08684); experiment: qHTS Assay for Activators of Cytochrome P450 3A4 (AID 885; active = well fitted curve in the direction sought with a large enough effect; an effect the other way counts as inactive or inconclusive; also: nearly all actives have a fitted effect of over 65% in size)
# Sequence of Cytochrome P450 3A4 (Homo sapiens) (P08684 whole entry, looked up): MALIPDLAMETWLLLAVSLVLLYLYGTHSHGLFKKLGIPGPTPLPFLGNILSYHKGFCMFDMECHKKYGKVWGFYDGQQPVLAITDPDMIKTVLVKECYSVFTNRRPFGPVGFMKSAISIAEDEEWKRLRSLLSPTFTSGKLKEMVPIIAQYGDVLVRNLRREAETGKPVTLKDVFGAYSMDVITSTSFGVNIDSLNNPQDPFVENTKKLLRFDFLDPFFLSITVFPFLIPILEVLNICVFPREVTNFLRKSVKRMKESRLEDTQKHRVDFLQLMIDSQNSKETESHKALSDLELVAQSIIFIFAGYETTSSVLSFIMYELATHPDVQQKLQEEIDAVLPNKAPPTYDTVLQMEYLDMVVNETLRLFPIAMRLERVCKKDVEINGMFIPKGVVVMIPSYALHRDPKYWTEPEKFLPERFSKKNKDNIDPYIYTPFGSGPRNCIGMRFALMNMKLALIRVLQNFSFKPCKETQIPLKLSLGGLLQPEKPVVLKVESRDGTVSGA
# How it was run: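 Signal was normalized against complete inhibition by 57 uM ketoconazole. The reaction used 20nM CYP3A4 with 25uM Luciferin-PPXE, 10-min compound preincubation and a 60-min NADPH-supported step at RT.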
# [4] = target: Cytochrome P450 2C9 (Homo sapiens) (UniProt P11712); experiment: qHTS Assay for Inhibitors and Substrates of Cytochrome P450 2C9 (AID 883; active = well fitted curve in the direction sought with a large enough effect; an effect the other way counts as inactive or inconclusive; also: potency is read from the fitted curve at half-maximal effect; nearly all actives have a fitted effect of over 60% in size)
# Sequence of Cytochrome P450 2C9 (Homo sapiens) (P11712 whole entry, looked up): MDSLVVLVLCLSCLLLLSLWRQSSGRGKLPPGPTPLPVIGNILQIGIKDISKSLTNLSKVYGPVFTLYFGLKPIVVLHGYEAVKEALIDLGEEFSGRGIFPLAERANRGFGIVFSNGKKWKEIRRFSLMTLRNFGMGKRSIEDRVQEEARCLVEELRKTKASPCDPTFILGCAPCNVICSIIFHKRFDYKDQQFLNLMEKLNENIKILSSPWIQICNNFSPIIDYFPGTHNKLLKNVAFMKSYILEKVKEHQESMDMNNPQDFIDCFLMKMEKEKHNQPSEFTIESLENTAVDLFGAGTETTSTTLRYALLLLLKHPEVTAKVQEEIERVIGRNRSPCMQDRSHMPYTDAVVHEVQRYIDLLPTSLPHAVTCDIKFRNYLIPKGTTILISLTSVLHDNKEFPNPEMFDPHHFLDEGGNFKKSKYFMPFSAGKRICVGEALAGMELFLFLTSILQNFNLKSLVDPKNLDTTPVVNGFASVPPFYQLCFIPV
# How it was run: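 Inhibition of CYP2C9 is scored as loss of luminescence, with 57uM sulphaphenazole defining 100% inhibition. Substrate Luciferin-H is used at 100uM, equal to its KM; enzyme at 10nM in 25mM KPO4, 60 min at 37C with NADPH regeneration.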
# [5] = target: Cytochrome P450 3A4 (Homo sapiens) (UniProt P08684); experiment: qHTS Assay for Inhibitors and Substrates of Cytochrome P450 3A4 (AID 884; active = well fitted curve in the direction sought with a large enough effect; an effect the other way counts as inactive or inconclusive; also: nearly all actives have a fitted effect of over 50% in size; also: potency is read from the fitted curve at half-maximal effect)
# How it was run: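 20 nM human CYP3A4 with 25 uM Luciferin-PPXE (at KM) in 200 mM KPO4, preincubated 10 min with compound; NADPH regeneration started a 60 min RT reaction. Luciferin detected by luminescence, normalized to 57 uM ketoconazole as full inhibition.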
# [6] = target: Cytochrome P450 2C19 (Homo sapiens) (UniProt P33261); experiment: qHTS Assay for Inhibitors and Substrates of Cytochrome P450 2C19 (AID 899; active = well fitted curve in the direction sought with a large enough effect; an effect the other way counts as inactive or inconclusive; also: potency is read from the fitted curve at half-maximal effect; nearly all actives have a fitted effect of over 60% in size)
# Sequence of Cytochrome P450 2C19 (Homo sapiens) (P33261 whole entry, looked up): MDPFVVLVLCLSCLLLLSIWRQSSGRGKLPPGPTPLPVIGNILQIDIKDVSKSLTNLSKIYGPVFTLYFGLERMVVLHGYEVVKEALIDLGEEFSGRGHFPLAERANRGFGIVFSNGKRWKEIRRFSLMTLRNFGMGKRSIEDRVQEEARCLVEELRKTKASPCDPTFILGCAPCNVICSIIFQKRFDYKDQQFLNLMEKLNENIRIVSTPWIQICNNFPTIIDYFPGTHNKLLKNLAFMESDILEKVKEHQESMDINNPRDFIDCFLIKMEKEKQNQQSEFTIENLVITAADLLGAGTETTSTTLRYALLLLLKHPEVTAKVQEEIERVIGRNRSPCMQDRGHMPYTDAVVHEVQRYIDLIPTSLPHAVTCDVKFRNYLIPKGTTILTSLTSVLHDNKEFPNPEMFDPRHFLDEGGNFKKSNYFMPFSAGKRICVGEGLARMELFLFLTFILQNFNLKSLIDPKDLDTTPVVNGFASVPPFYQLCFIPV
# How it was run: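 5nM enzyme + 10uM Luciferin-H EGE (=KM), 50mM KPO4; cpd pin-transferred, 10 min 37C; NADPH regen, 60 min 37C; stopped w/ luciferin detection reagent, 20 min; luminescence. Normalized to 57uM ketoconazole (AC100).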
smiles,measurement,setting,value
COC(=O)[C@@]1(Cc2ccc(OC)cc2)[C@@H]2[C@@H](CC(=O)[C@H]2CC(=O)C(=O)N(C)C)CN1C(=O)c1ccccc1,outcome,[1],inactive
same,outcome,[2],inactive
same,Potency,[3],inactive
COC(=O)[C@@]1(Cc2ccccc2)[C@H]2c3cc(C(=O)N(C)C)n(Cc4c(CO)[nH]cc(C)c4=O)c3C[C@H]2CN1C(=O)c1ccccc1,outcome,[1],inactive
same,outcome,[2],inactive
same,Potency,[4],631 nM (active)
same,Potency,[5],1580 nM (active)
same,Potency,[3],inactive
same,Potency,[6],3160 nM (active)
COC(=O)[C@@]1(Cc2ccc(F)cc2)[C@H]2c3cc(C(=O)N4CCCC4)n(Cc4ccc(C(F)(F)F)nc4)c3C[C@H]2CN1C(=O)c1ccccc1,outcome,[1],inactive
same,outcome,[2],inactive
O=C(NCC1CC1)[C@H]1C[C@@H]1[C@H](NP(=O)(c1ccccc1)c1ccccc1)c1ccccc1,outcome,[1],inactive
same,outcome,[2],inactive
CC1=C(C(=O)OCc2ccccc2)C(c2cccc([N+](=O)[O-])c2)NC(=O)N1CCCCCC(=O)O (centres undefined),outcome,[1],inactive
same,Potency,[5],inactive
C[C@H]1C2=C3C(CC[C@H]4C(OCc5ccc(F)cc5C(F)(F)F)OC[C@](C)([C@@H]34)N(C(=O)OC(C)(C)C)C2)C2COC(=O)OCC21 (some centres undefined),outcome,[1],inactive
same,outcome,[2],inactive
same,Potency,[3],inactive
C[C@@H](C(=O)NCC1CC1)[C@H]1C[C@]1(C)[C@H](NC(=O)OCc1ccccc1)c1ccccc1,outcome,[1],inactive
same,outcome,[2],inactive
CC(Cc1ccccc1)C(=O)NCC1CC1 (centres undefined),outcome,[1],inactive
same,Potency,[5],inactive
COCCNC(=O)[C@H]1C[C@@H]1[C@H](NP(=O)(c1ccccc1)c1ccccc1)c1ccccc1,outcome,[1],inactive
same,outcome,[2],inactive
COC(=O)[C@@]1(Cc2ccc(F)cc2)[C@H]2c3cc(C(=O)N4CCCC4)n(CCc4c[nH]c5ccc(OC)cc45)c3C[C@H]2CN1C(=O)c1ccccc1,outcome,[1],inactive
same,outcome,[2],inactive
same,Potency,[4],7940 nM (active)
same,Potency,[3],inactive
same,Potency,[6],7940 nM (active)
COC(=O)N1[C@H](C)C=C[C@]1(Cc1ccccc1)C(=O)O,outcome,[1],inactive
same,Potency,[5],inactive
COC(=O)[C@@]1(Cc2ccccc2)[C@H]2c3cc(C(=O)N(C)C)n(CCF)c3C[C@H]2CN1C(=O)c1ccccc1,outcome,[1],inactive
same,outcome,[2],inactive
COC(=O)[C@@]1(Cc2ccc(OC)cc2)[C@H]2c3cc(C(=O)N(C)C)n(C[C@H](O)CO)c3C[C@H]2CN1C(=O)c1ccccc1,outcome,[1],inactive
same,outcome,[2],inactive
COCCNC(=O)[C@H](C)[C@@H]1C[C@@]1(C)[C@@H](NC(=O)OCc1ccccc1)c1ccccc1,outcome,[1],inactive
same,outcome,[2],inactive
same,Potency,[5],7940 nM (active)
same,Potency,[6],3160 nM (active)
COC(=O)N1[C@H](Cc2ccccc2)C=C[C@]1(C)C(=O)O,outcome,[1],inactive
same,Potency,[5],inactive
COC(=O)[C@@]1(Cc2ccc(OC)cc2)[C@H]2c3cc(C(=O)N4CCCC4)n(CCN4CCOCC4)c3C[C@H]2CN1C(=O)c1ccccc1,outcome,[1],inactive
same,outcome,[2],inactive
COC(=O)[C@@]1(Cc2ccc(F)cc2)[C@H]2c3cc(C(=O)N(C)C)n(CCF)c3C[C@H]2CN1C(=O)c1ccccc1,outcome,[1],inactive
same,outcome,[2],inactive
CC(C)=C1C(=O)C(c2ccccc2)=C2CN3C(=O)N(CCc4ccccc4)C(=O)[C@]3(Cc3ccc(C(F)(F)F)cc3)[C@H]21,outcome,[1],inactive
same,outcome,[2],inactive
CCCC[C@@H]1C[C@H]1C(NC(=O)c1cccnc1)c1ccc(-c2ccccc2)cc1 (some centres undefined),outcome,[1],inactive
same,Potency,[4],5010 nM (active)
same,Potency,[3],inactive
Cc1ccc(CNC(=O)[C@H](C)[C@H]2C[C@]2(C)[C@H](NC(=O)OCc2ccccc2)c2ccccc2)o1,outcome,[1],inactive
same,outcome,[2],inactive
COC(=O)[C@@]1(Cc2ccccc2)[C@H]2c3cc(C(=O)N4CCCC4)n(CCN4CNCC4=O)c3C[C@H]2CN1C(=O)c1ccccc1,outcome,[1],inactive
same,outcome,[2],inactive
same,Potency,[4],2000 nM (active)
same,Potency,[3],inactive
C=C(CC1([C@@H](NP(=O)(c2ccccc2)c2ccccc2)[C@H]2C[C@@H]2CCCC)CC1)c1ccccc1,outcome,[1],inactive
same,outcome,[2],inactive
same,Potency,[5],1580 nM (active)
same,Potency,[3],inactive
COC(=O)c1ccc(C(NC(=O)OCc2ccccc2)/C(F)=C/[C@@H](C)C(=O)Nc2ccc(OC)cc2)cc1 (some centres undefined),outcome,[1],inactive
same,Potency,[5],2000 nM (active)
COC(=O)[C@@]1(Cc2ccc(F)cc2)[C@H]2c3cc(C(=O)N4CCCC4)n(Cc4ccc(S(C)(=O)=O)cc4)c3C[C@H]2CN1C(=O)c1ccccc1,outcome,[1],inactive
same,outcome,[2],inactive
same,Potency,[3],inactive
COC(=O)c1ccc(C(NC(=O)OCc2ccccc2)/C(=C/[C@@H](C)C(=O)Nc2ccc(OC)cc2)c2cccnc2)cc1 (some centres undefined),outcome,[1],inactive
same,Potency,[5],1000 nM (active)
COC(=O)[C@@]1(Cc2ccccc2)[C@H]2c3cc(C(=O)N(C)C)n(CCSCCO)c3C[C@H]2CN1C(=O)c1ccccc1,outcome,[1],inactive
same,outcome,[2],inactive
COC(=O)[C@@]1(Cc2ccccc2)[C@H]2c3cc(C(=O)N4CCCC4)[nH]c3C[C@H]2CN1C(=O)c1ccccc1,outcome,[1],inactive
same,outcome,[2],inactive
same,Potency,[4],794 nM (active)
same,Potency,[5],2510 nM (active)
same,Potency,[3],inactive
same,Potency,[6],501 nM (active)
C[C@H](CO)NC(=O)[C@H](C)[C@@H]1C[C@@]1(C)[C@@H](NC(=O)OCc1ccccc1)c1ccccc1,outcome,[1],inactive
same,outcome,[2],inactive
same,Potency,[5],5010 nM (active)
same,Potency,[3],inactive
COC(=O)[C@@]1(Cc2ccc(OC)cc2)[C@H]2c3cc(C(=O)N4CCCC4)n(Cc4ccccn4)c3C[C@H]2CN1C(=O)c1ccccc1,outcome,[1],inactive
same,outcome,[2],inactive
CCCn1c(C)nc2c(NCCCN(C)C)nc(C)nc21,outcome,[1],inactive
same,Potency,[5],inactive
COC(=O)[C@H]1C[C@@H]1[C@H](NS(=O)(=O)c1ccccc1)c1ccccc1,outcome,[1],inactive
same,outcome,[2],inactive
COCCNC(=O)C1(CC(C)C)C=CCN1C(C)=O (centres undefined),outcome,[1],inactive
same,Potency,[5],inactive
COC(=O)[C@@H]1C[C@H]1[C@@H](N)c1ccccc1,outcome,[1],inactive
same,outcome,[2],inactive
COC(=O)[C@@]1(Cc2ccc(OC)cc2)[C@H]2c3cc(C(=O)N4CCCC4)n(CCc4ccc(O)c(OC)c4)c3C[C@H]2CN1C(=O)c1ccccc1,outcome,[1],inactive
same,outcome,[2],inactive
CO[C@H]1OC[C@@]2(C)[C@@H]3C4=C(CN2C(=O)OC(C)(C)C)[C@H](C)[C@H](CO)[C@H](CO)[C@H]4CC[C@H]13,outcome,[1],inactive
same,outcome,[2],inactive
same,Potency,[3],inactive
